From PubChem BioAssay (EPA / NIEHS)
Several values for one entry are separate records, joined by “and”; a condition that tells them apart may be missing. Identical values can stand only once. Where a structure was tested more than once in an assay, its records may differ in their call. Activity calls are given as the source filed them. The calls were made as follows, unless noted: active = hit-call score of the fitted dose curve at least 0.9, where 1 is the maximum; inactive = score below 0.9.

Assays:
[1] = target: Peroxisome proliferator-activated receptor gamma (Homo sapiens) (UniProt P37231); assay: OT_PPARg_PPARgSRC1_1440: Odyssey Thera (OT) 24-hour Protein-Complementation Assay for Peroxisome Proliferator-activated Receptor Gamma/ SRC-1 Co-activator (AID 2283388; active = hit-call score of the fitted dose curve at least 0.9, where 1 is the maximum;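 also: nuclear to cytoplasmic ratio of reconstituted Venus YFP fluorescence in fixed imaged cells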)
Summary of the method: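 Readout is the 488 nm N/C fluorescence ratio from fixed, Draq5-stained HEK293T cells after 24 h compound exposure. Cells carried transiently transfected PPARg and SRC-1 fused to Venus fragments, transfected 48 h before treatment.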

[2] = read-out: Tumor necrosis factor receptor superfamily member 6 (Homo sapiens) (UniProt P25445); assay: LTEA_HepaRG_FAS: Life Technologies and Expression Analysis (LTEA) Assay for Fas cell surface death receptor (FAS) using HepaRG (AID 2283447); settings: mRNA level, 48 h; actives raise or lower the signal
Summary of the method: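 Differentiated HepaRG cells in serum-free induction medium were exposed 48 h to 8 half-log concentrations up to 100 uM in 0.5% DMSO, in duplicate. FAS mRNA was measured by qRT-PCR normalised to ACTB, GAPDH and POLR2A; bidirectional fit versus DMSO.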

[3] = read-out: Fatty acid synthase (Homo sapiens) (UniProt P49327); assay: LTEA_HepaRG_FASN: Life Technologies and Expression Analysis (LTEA) Assay for Fatty Acid Synthase (FASN) using HepaRG (AID 2283448); settings: mRNA level, 48 h; actives raise or lower the signal;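 as to AC50: differentiated human HepaRG liver cells in serum-free induction medium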
Summary of the method: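 FASN expression changes, up or down relative to 0.5% DMSO, were measured by qRT-PCR in human HepaRG cells after 48 h treatment with chemicals at eight concentrations (half-log steps from 100 uM).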

[4] = read-out: Cyclin D2 (CCND2), CCND2 (gene 894); assay: LTEA_HepaRG_CCND2: Life Technologies and Expression Analysis (LTEA) Assay for Cyclin D2 (CCND2) using HepaRG (AID 2283449); settings: mRNA level, 48 h; actives raise or lower the signal;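 also: CCND2 transcript measured by TaqMan qRT-PCR and normalised to three housekeeping genes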
Summary of the method: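 Chemicals in 0.5% DMSO, eight half-log concentrations from 100 uM top, were applied in duplicate for 48 h to human HepaRG cells in serum-free induction medium. CCND2 mRNA by TaqMan qRT-PCR, normalised to ACTB/GAPDH/POLR2A; bidirectional fit versus DMSO.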

[5] = read-out: Cyclin Dependent Kinase Inhibitor 1A (CDKN1A), CDKN1A (gene 1026); assay: LTEA_HepaRG_CDKN1A: Life Technologies and Expression Analysis (LTEA) Assay for Cyclin Dependent Kinase Inhibitor 1A (CDKN1A) using HepaRG (AID 2283450); settings: mRNA level, 48 h; actives raise or lower the signal
Summary of the method: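 Expression quantified by Fluidigm qRT-PCR with ACTB, GAPDH and POLR2A normalization, fitted bidirectionally against 0.5% DMSO. Cells: HepaRG, plated 48 h then treated 48 h in serum-free induction medium, top concentration 100 uM with half-log dilutions.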

[6] = read-out: Cyclin D1 (CCND1), CCND1 (gene 595); assay: LTEA_HepaRG_CCND1: Life Technologies and Expression Analysis (LTEA) Assay for Cyclin D1 (CCND1) using HepaRG (AID 2283451); settings: mRNA level, 48 h; actives raise or lower the signal;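 as to AC50: differentiated human HepaRG liver cells in serum-free induction medium; TaqMan qRT-PCR transcript level normalised to ACTB GAPDH and POLR2A housekeeping genes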
Summary of the method: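 Expression of CCND1 was quantified by qRT-PCR on Fluidigm arrays using ACTB, GAPDH and POLR2A as reference genes. HepaRG cultures, plated 48 h beforehand, were dosed for 48 h at up to 100 uM (half-log, 8 points) in 0.5% DMSO.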

[7] = read-out: catalase (CAT), CAT (gene 847); assay: LTEA_HepaRG_CAT: Life Technologies and Expression Analysis (LTEA) Assay for catalase (CAT) using HepaRG (AID 2283452); settings: mRNA level, 48 h; actives raise or lower the signal;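 as to AC50: TaqMan qRT-PCR signal normalized to ACTB GAPDH and POLR2A housekeeping genes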
Summary of the method: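 HepaRG cells in serum-free induction medium, 0.5% DMSO vehicle, exposed 48 h in duplicate over 8 half-log concentrations from 100 uM. CAT mRNA measured by qRT-PCR, normalized to ACTB, GAPDH, POLR2A; bidirectional fit versus DMSO.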

[8] = read-out: flavin-containing dimethylaniline monooxygenases 3 (FMO3), FMO3 (gene 2328); assay: LTEA_HepaRG_FMO3: Life Technologies and Expression Analysis (LTEA) Assay for flavin-containing dimethylaniline monooxygenases 3 (FMO3) using HepaRG (AID 2283453); settings: mRNA level, 48 h; actives raise or lower the signal;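 as to AC50: differentiated human HepaRG liver cells in serum-free induction medium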
Summary of the method: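 Differentiated HepaRG cells in serum-free induction medium, exposed 48 h in duplicate to 8 half-log concentrations up to 100 uM in 0.5% DMSO. FMO3 mRNA by qRT-PCR, normalized to ACTB, GAPDH, POLR2A; bidirectional fit vs DMSO.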

[9] = read-out: Cytochrome P450 (CYP1A1), CYP1A1 (gene 1543); assay: LTEA_HepaRG_CYP1A1: Life Technologies and Expression Analysis (LTEA) Assay for Cytochrome P450 (CYP1A1) using HepaRG (AID 2283454); settings: mRNA level, 48 h; actives raise or lower the signal
Summary of the method: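 CYP1A1 transcript levels measured by Fluidigm qRT-PCR against three housekeeping genes, 48 h after chemical dosing of human HepaRG cells (highest concentration 100 uM, half-log steps, 0.5% DMSO vehicle). Gain or loss of signal fitted relative to DMSO.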

[10] = read-out: CFLAR gene, CFLAR (gene 8837); assay: LTEA_HepaRG_CFLAR: Life Technologies and Expression Analysis (LTEA) Assay for CFLAR gene using HepaRG (AID 2283455); settings: mRNA level, 48 h; actives raise or lower the signal
Summary of the method: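 Differentiated HepaRG cells in serum-free induction medium were exposed 48 h in duplicate to eight half-log concentrations up to 100 uM in 0.5% DMSO; mRNA measured by TaqMan qRT-PCR, normalized to ACTB, GAPDH, POLR2A; bidirectional fitting versus DMSO.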

Fatty acid synthase (Homo sapiens), sequence (P49327 whole entry, looked up): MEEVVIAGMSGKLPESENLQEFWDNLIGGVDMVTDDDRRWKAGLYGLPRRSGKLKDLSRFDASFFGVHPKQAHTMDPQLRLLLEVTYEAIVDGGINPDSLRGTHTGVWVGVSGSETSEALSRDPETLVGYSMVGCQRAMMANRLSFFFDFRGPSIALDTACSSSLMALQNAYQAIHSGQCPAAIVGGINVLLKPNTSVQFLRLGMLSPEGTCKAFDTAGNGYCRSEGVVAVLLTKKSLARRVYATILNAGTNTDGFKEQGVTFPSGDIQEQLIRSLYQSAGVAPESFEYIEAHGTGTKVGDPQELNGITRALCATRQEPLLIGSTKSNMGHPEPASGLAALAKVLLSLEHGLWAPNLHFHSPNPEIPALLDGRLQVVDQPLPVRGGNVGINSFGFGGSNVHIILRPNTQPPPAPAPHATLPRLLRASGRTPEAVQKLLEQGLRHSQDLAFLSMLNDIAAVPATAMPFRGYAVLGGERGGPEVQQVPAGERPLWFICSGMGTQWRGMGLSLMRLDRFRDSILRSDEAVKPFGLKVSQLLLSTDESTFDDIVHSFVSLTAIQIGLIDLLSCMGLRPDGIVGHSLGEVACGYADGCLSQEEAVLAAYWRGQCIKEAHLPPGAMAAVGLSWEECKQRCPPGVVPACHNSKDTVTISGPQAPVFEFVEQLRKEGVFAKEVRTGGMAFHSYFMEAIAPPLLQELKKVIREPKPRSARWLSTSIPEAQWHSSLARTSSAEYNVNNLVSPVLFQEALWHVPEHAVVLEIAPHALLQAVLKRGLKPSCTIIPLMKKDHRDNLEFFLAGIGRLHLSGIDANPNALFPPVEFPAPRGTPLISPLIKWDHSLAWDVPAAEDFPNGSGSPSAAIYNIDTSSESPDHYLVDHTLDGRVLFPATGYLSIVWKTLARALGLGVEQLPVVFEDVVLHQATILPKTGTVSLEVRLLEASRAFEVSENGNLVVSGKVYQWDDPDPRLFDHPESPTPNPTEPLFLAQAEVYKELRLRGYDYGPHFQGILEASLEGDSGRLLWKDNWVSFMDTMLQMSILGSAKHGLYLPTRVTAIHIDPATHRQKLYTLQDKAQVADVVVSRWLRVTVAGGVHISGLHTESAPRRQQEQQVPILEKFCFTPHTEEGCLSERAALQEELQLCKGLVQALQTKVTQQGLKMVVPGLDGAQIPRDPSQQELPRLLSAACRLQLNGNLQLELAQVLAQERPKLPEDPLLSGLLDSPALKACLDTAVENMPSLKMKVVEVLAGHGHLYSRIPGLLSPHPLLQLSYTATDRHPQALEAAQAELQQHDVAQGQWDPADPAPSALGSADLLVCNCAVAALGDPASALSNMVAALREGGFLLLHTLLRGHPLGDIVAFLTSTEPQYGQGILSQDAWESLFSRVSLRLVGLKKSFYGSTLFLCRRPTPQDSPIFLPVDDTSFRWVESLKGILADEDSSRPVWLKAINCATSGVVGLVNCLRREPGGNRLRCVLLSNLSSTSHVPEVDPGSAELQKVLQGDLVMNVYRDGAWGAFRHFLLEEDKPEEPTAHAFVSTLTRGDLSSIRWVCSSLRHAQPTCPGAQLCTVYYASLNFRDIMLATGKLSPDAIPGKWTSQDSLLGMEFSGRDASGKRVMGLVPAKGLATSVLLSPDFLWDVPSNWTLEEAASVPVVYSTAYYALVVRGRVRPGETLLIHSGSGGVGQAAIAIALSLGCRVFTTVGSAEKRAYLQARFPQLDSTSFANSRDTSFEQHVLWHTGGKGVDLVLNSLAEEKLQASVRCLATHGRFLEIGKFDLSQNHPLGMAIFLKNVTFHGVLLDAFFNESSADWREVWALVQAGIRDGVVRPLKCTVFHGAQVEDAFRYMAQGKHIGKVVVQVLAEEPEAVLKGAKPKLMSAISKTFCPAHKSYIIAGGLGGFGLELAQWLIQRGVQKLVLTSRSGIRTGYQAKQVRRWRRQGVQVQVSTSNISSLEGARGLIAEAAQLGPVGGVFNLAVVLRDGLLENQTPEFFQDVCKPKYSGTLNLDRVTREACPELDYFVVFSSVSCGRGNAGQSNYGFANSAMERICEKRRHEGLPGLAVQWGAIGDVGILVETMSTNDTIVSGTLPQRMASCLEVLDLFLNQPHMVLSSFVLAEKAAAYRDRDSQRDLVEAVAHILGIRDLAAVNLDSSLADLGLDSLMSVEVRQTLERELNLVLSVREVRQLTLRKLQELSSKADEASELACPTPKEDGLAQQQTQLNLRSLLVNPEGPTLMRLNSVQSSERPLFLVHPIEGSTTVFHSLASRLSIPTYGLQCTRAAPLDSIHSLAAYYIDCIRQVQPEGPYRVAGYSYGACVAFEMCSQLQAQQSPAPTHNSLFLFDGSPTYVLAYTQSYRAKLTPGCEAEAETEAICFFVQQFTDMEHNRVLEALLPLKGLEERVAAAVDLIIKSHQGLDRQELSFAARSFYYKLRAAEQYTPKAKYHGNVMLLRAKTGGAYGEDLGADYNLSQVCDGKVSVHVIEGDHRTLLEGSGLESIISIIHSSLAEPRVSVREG
Peroxisome proliferator-activated receptor gamma (Homo sapiens), sequence (P37231 whole entry, looked up, the tested form may be a part): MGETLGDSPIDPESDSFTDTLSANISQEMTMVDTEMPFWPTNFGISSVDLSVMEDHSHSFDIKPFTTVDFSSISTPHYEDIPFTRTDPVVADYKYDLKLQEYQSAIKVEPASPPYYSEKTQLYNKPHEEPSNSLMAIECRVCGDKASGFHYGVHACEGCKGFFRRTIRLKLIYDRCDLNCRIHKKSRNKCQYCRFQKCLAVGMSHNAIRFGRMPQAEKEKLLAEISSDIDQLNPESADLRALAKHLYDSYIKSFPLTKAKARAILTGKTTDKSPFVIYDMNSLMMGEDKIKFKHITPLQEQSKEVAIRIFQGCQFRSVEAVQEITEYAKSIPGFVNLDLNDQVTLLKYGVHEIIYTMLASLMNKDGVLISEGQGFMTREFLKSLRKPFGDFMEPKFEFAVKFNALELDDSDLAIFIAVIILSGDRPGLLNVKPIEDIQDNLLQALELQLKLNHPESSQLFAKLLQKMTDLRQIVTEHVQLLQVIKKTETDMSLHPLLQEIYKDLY

| SMILES | outcome [1] | outcome [2] | outcome [3] | outcome [4] | outcome [5] | outcome [6] | outcome [7] | outcome [8] | AC50 [9] | outcome [10] | AC50 [3] | AC50 [5] | AC50 [6] | AC50 [7] | AC50 [8] | outcome [9] | AC50 [2] | AC50 [10] |
| --- | --- | --- | --- | --- | --- | --- | --- | --- | --- | --- | --- | --- | --- | --- | --- | --- | --- | --- |
| CCCCC(CC)COC(=O)c1ccccc1C(=O)OCC(CC)CCCC (stereo not drawn) | inactive | inactive | inactive | inactive | inactive | inactive | inactive | inactive | 34.4 µM (active) | inactive |  |  |  |  |  |  |  |  |
| CC(Oc1ccc(Cl)cc1Cl)C(=O)O (stereo not drawn) | inactive | inactive | inactive | inactive | inactive | inactive | inactive | inactive | 50 µM (active) |  |  |  |  |  |  |  |  |  |
| CC(C)C1(C)N=C(c2nc3ccccc3cc2C(=O)O)NC1=O (stereo not drawn) | inactive | inactive | inactive |  | inactive | inactive | inactive | inactive | 34.6 µM (active) |  |  |  |  |  |  |  |  |  |
| CCCN(CCC)c1c([N+](=O)[O-])cc(S(N)(=O)=O)cc1[N+](=O)[O-] | inactive |  | inactive | inactive | inactive | inactive |  |  | 11.5 µM (active) and 50 µM (active) and 35.1 µM (active) |  | 94.6 µM (active) and 74.2 µM (active) | 96.1 µM (active) | 91.3 µM (active) and 79.8 µM (active) | 93.6 µM (active) and 50 µM (active) and 77.6 µM (active) | 95.4 µM (active) and 77.8 µM (active) and 76.4 µM (active) |  |  |  |
| CN(C)C(=S)SSC(=S)N(C)C | inactive | inactive | inactive | inactive | inactive | inactive | inactive | inactive |  |  |  |  |  |  |  | inactive |  |  |
| O=C(Nc1ccccc1)Nc1ccnc(Cl)c1 | inactive | inactive | inactive | inactive |  |  |  |  | 23.7 µM (active) |  |  | 50 µM (active) | 40.9 µM (active) | 65.3 µM (active) | 69 µM (active) |  |  |  |
| C#CCOS(=O)OC1CCCCC1Oc1ccc(C(C)(C)C)cc1 (stereo not drawn) | inactive |  |  | inactive |  | inactive |  |  |  |  | 27.5 µM (active) | 12.9 µM (active) |  | 20.5 µM (active) | 27.2 µM (active) | inactive | 44.8 µM (active) | 27.4 µM (active) |
| COC(=O)N(OC)c1ccccc1COc1ccn(-c2ccc(Cl)cc2)n1 | inactive |  | inactive |  |  | inactive |  |  | 13 µM (active) | inactive |  | 79 µM (active) |  | 68.4 µM (active) | 75.7 µM (active) |  | 78.3 µM (active) |  |
| CNC(=O)ON=CC(C)(C)SC | inactive | inactive | inactive | inactive | inactive | inactive | inactive | inactive |  | inactive |  |  |  |  |  | inactive |  |  |
| O=C(O)COc1nc(Cl)c(Cl)cc1Cl | inactive | inactive | inactive | inactive | inactive | inactive | inactive | inactive | 51 µM (active) |  |  |  |  |  |  |  |  |  |
| CCc1nn(C)c(C(=O)NCc2ccc(C(C)(C)C)cc2)c1Cl | inactive | inactive |  | inactive |  |  |  |  |  |  | 42.5 µM (active) | 3.24 µM (active) | 0.382 µM (active) | 6.22 µM (active) | 14.2 µM (active) | inactive |  |  |
| CC(C)(C)c1ccc(CSc2cnn(C(C)(C)C)c(=O)c2Cl)cc1 | inactive |  |  | inactive |  | inactive |  |  | 14.2 µM (active) | inactive | 24 µM (active) | 2.3 µM (active) |  | 1.85 µM (active) | 2.68 µM (active) |  | 1.9 µM (active) |  |
| CCCCOC(=O)c1ccccc1C(=O)OCCCC | inactive | inactive | inactive | inactive | inactive | inactive | inactive | inactive |  | inactive |  |  |  |  |  | inactive |  |  |
